Compound activity: PubChem, National Center for Advancing Translational Sciences (NCATS)
BAZ2B inh: inhibitors of human BAZ2B bromodomain; Q9UIF8; AlphaScreen BAZ2B-H3K14Ac peptide displacement; Potency, µM (series often up to 114 µM), most hits filed as inhibitors; actives 4.4% (n = 360,000); also: nearly all actives have a fitted effect of over 60% in size
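Multi-concentration screen (max 110 uM) measuring displacement of acetylated histone H3 peptide from BAZ2B by AlphaScreen, using 50 nM protein, 50 nM peptide and 10 ug/mL streptavidin donor plus Ni-chelate acceptor beads.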
HP1b binding inh: inhibitors of HP1-beta chromodomain binding to methylated histone tails; P83916; AlphaScreen HP1-beta / biotin-H3K9me3 peptide binding; Potency, µM (top dose mostly 114 µM), hits mostly inhibitors; actives 0.56% (n = 390,000); also: nearly all actives have a fitted effect of over 70% in size
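AlphaScreen: HP1-beta (50 nM) preformed 30 min with biotin-H3(1-18)K9me3 peptide (50 nM) in PBS pH 7.4, 0.01% Tween-20. Compound added for 30 min at RT, then streptavidin donor/nickel chelate acceptor beads (10 ug/mL) for 30 min.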
G9a block: blocks human histone lysine methyltransferase G9a; Q96KQ7; G9a H3K9 monomethylation, AlphaScreen, 2 h; Potency, µM (doses to about 102 µM), hits mostly inhibitors; actives 8.8% (n = 350,000); AID 504332; also: nearly all actives have a fitted effect of over 75% in size
Target sequence (Q96KQ7 913-1193 limits assumed): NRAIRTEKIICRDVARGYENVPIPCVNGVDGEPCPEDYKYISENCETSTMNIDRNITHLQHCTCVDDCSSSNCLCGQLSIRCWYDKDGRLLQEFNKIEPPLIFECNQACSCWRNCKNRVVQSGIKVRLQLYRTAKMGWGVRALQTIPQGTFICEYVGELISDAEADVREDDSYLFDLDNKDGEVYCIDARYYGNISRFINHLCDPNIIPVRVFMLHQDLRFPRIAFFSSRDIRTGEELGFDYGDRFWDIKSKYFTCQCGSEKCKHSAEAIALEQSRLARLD
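G9a (20 nM) preincubated 15 min RT with compounds, then 500 nM biotinylated H3K9 peptide and 20 uM SAM added; 2 h RT reaction. Monomethyl-H3K9 product detected by AlphaScreen with anti-H3K9me1 antibody, streptavidin donor and anti-rabbit IgG acceptor beads.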
GLS inhibitor: blocks human kidney-isoform glutaminase activity. O94925. GLS enzymatic activity, qHTS titration. Potency, µM (series often up to 45.5 µM), most hits filed as inhibitors. actives 0.21% (n = 410,000)
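hKGA; 45 mM KH2PO4 pH 8.2 + 0.02% Tween-20; cpd via pin tool; 1 mM Gln soln; GluOx/HRP/Amplex Red; RT 30 min; fluor. t0 & final.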
JMJD2A Tudor inh: inhibitors of human JMJD2A Tudor domain; AlphaScreen JMJD2A-Tudor / H3K4me3 peptide binding; O75164; actives 4.4% (n = 390,000); Potency, µM (titrated, usually from 114 µM), most hits filed as inhibitors; AID 504339; also: nearly all actives have a fitted effect of over 50% in size
Hits are given with their value; n = inactive; u = inconclusive; x = no result shown; [ ] = another dose, or the depositor's remark. This is a sample that favours compounds with a hit; in the whole collection about 10% have one here. Calls follow the shape of the dose curve; as a rule, active = well fitted curve in the direction sought with a large enough effect; inconclusive = small, poorly fitted or top-dose-only effect, or another doubt; inactive = no such curve, though single readings can be large; an effect the other way counts as inactive or inconclusive.

SMILES	BAZ2B inh	HP1b binding inh	G9a block	GLS inhibitor	JMJD2A Tudor inh
COc1cc(CC(=O)NCC(C)(C)N2CCOCC2)cc(OC)c1OC	n	n	50µM	n	n
Cc1ccc(CCNC(=O)C2CCC(=O)N(Cc3ccccc3F)C2)o1 (configuration not stated)	n	n	79.4µM	n	u
COC(=O)c1c(NC(=O)C2(C)Cc3ccccc3C(=O)O2)sc2c1CCCC2 (configuration not stated)	n	u	20µM	n	n
CN1CCN(c2ncc3nc(-c4cc(F)cc(F)c4)c(=O)n(CCC#N)c3n2)CC1	x	x	n[0.501 µM]	x	x
COc1ccc(N(C)S(=O)(=O)c2cccc(C(=O)Nc3cccc(C(=O)NC4CC4)c3)c2)cc1	n	n	u	n	n
CCC1CCC(N2CCN(c3ccc(F)cc3)CC2)CC1 (configuration not stated)	n	n	44.7µM	n	n
Cc1ccc(Cl)cc1NS(=O)(=O)c1ccc(N2CCCCS2(=O)=O)cc1	n	n	n	n	n
Cn1cnc2c1c(=O)n(Cc1ccc(F)cc1Cl)c(=O)n2C	n	n	n	8.9µM	n
CCCCN(C)CCCNC(=O)Cn1ncc2c3ccccc3n(Cc3ccccc3F)c2c1=O	n	n	n	n	n
O=C(NC[C@@H]1CCCCN1)c1cc(OCC(F)(F)F)ccc1OCC(F)(F)F	x	x	n[21.5 µM]	x	x
CC1=C(C(=O)N(C)C)CC(CC(=O)NCc2cccs2)C(=O)N1CCCN1CCCC1=O (configuration not stated)	x	x	x	n	x
CCN(CC)C(=O)CSc1nc(N)c(C#N)c(-c2cccs2)c1C#N	n	n	n	n	n
Cc1ccc(C(NC(=O)C(C)C)c2cc([N+](=O)[O-])c3cccnc3c2O)cc1 (configuration not stated)	7.94µM	n	u	n	25.1µM
Nc1sc(-c2ccccc2)c(Cc2ccccc2)c1C(=O)O	x	u	50µM	n	u
CCc1ccc(CN2CCc3nc(Nc4ccc5c(c4)OCCO5)ncc3C2)cc1	14.1µM	u	n[12.7 µM]	n	28.2µM
CCOc1ccccc1C(=O)Nc1cc2c(cc1N1CCCC1)n(CC)c(=O)n2CC	17.8µM	n	44.7µM	n	50.1µM
CC(NC(=O)c1ccc(NC(=O)c2nsc3ccccc23)cc1)c1ccccc1 (configuration not stated)	n	n	n	n	n
C/C(=N\NC(=O)c1cc(-c2cccs2)nc2ccccc12)c1ccccn1	5.6µM	n	n	n	28µM
NS(=O)(=O)c1ccc(NC(=O)CN2CCCN(S(=O)(=O)c3ccc(F)cc3)CC2)cc1	n	n	n	n	n
COc1ccc(/C=N/NC2=NCCCCC2)c(OC)c1	n	n	11.2µM	n	n
CO/C=C\C=C/c1nnn(-c2ccc(Cl)cc2)n1	n	n	50.1µM	n	n
COc1cccc(CN2CCC(C(=O)N3CCN(c4ccccc4F)CC3)CC2)c1OC	u	u	10µM	n	3.5µM
CCOc1ccc(OCC)c(NC(=O)CCc2nc3cccnc3n2Cc2cccs2)c1	n	n	n	n	n
CCCCCC(=O)NNC(=S)NC(=O)c1cccc([N+](=O)[O-])c1	n	n	7.9µM	n	35µM
O=C(Nc1ccccc1N1CCCCC1)C1CCN(S(=O)(=O)c2ccccc2C(F)(F)F)CC1	n	n	n	n	n
SMILES	BAZ2B inh	HP1b binding inh	G9a block	GLS inhibitor	JMJD2A Tudor inh
N#CCSc1ncccc1-c1nc2ccccc2[nH]1	n	n	n	n	n
O=C(Nc1cc(S(=O)(=O)N2CCOCC2)ccc1N1CCCCC1)c1ccccc1	n	n	n	n	n
COc1ccc(-c2cc(C(=O)Nc3sc4c(c3C#N)CCCC4)no2)cc1OC	n	n	10µM	n	n
Cn1cc(S(=O)(=O)N2CCOCC2)cc1C(=O)Nc1ccc(Cl)c(C(F)(F)F)c1	n	n	n	n	n
CO[C@@]1(NC(=O)CSC[C@@H](N)C(=O)O)C(=O)N2C(C(=O)O)=C(CSc3nnnn3C)CS[C@@H]21	x	x	x	n	x
CC1CN=C(NS(=O)(=O)c2ccccc2)N1 (configuration not stated)	x	x	x	n	x
